Hits are enriched below; roughly 5.2% of the tested compounds scored in any of these assays.
Tau FP inhib: blocks human tau fibril formation measured by polarization; P10636; K18 P301L tau heparin fibrillization, Alexa594 FP, 6 h; Potency, µM (titrated, usually from 57.7 µM), without a hit: at the highest dose activity, negative = inhibition, actives largely listed as inhibitors; 280,000 compounds, 0.39% hits; further: potency means the concentration at half of the fitted maximal effect; nearly all actives have a fitted effect of over 55% in size
Target sequence (P10636 561-689 P618L limits assumed): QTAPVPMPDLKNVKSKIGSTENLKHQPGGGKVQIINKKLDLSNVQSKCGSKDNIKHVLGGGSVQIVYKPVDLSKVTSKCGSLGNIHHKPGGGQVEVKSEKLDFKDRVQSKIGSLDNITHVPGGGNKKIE
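Read-out: fluorescence polarization of Alexa 594-labeled tau (0.24 uM), 555 nm excitation, 632 nm emission. Mixtures held 15 uM unlabeled K18 P301L, compound and 20 uM heparin, pH 7 acetate buffer, incubated 6 hr at 37 C.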
FBPA coupling cs: inhibits coupling enzyme system, counter-screen for aldolase hits; coupling enzyme system counterscreen, AmpLite Red fluorescence; activity change, negative = inhibition, % at 58.2 µM, hits read low; 290,000 compounds, 0.67% hits; in the data active means activity change below about -30%
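Compounds tested against the coupling enzymes alone at 57.5 uM final; readout was AmpLite Red fluorescence (525/598 nm) after 20 min at RT.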
Tau fibril ThT: blocks human tau fibril formation measured by thioflavin T; AID 1460; 270,000 compounds, 2.1% hits; P10636; recombinant tau K18 P301L, heparin-induced fibrillization, ThT fluorescence; Potency, µM (highest dose often 57.4 µM), for inactives: at the top dose activity, negative = inhibition, usual class: inhibitors; further: potency means the concentration at half of the fitted maximal effect; nearly all actives have a fitted effect of over 55% in size
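Tau K18 P301L fragment (15 uM unlabeled plus 0.24 uM Alexa 594-labeled) in 100 mM sodium acetate pH 7 with compound, fibrillization induced by 20 uM heparin for 6 hr at 37 C. Thioflavin T (30 uM) added, fluorescence read after 1 hr (ex 450, em 510 nm).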
Tau fluor counter: counter-screen for tau fibril formation inhibitors; tau K18 P301L (four-repeat tau fragment) Alexa594 fluorescence, heparin fibrillization; Potency, µM (top dose mostly 57.7 µM), inactives show at the highest dose activity change, negative = decrease; 280,000 compounds, 0.93% hits; further: potency means the concentration at half of the fitted maximal effect; nearly all actives have a fitted effect of over 55% in size
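Human K18 P301L tau (15 uM unlabeled plus 0.24 uM Alexa 594-labeled, final) in 100 mM sodium acetate pH 7 was mixed with compound and 20 uM heparin and incubated 6 hr at 37 C.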
Sfp inh: Sfp phosphopantetheinyl transferase inhibition. Potency, µM, without a hit: largest response in the series, negative = inhibition, usual class: inhibitors. Biochemical Sfp PPTase activity, qHTS. 310,000 compounds, 3.5% hits;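 further: the enzyme is Sfp with the accession as filed and its product quenches rhodamine fluorescence; potency means the concentration at half of the fitted maximal effect; 0% = enzyme reaction without inhibitor and -100% = no enzyme wells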
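Compounds were incubated with enzyme (final 15 nM) for 15 min at room temperature before substrate addition started the reaction. Fluorescence at 525 nm excitation, 598 nm emission was recorded immediately and after 30 minutes.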
The depositor's hits bear a star; ? = inconclusive; . = not tested or not shown; ! = repeats disagree; [ ] = remark or other dose. Unless noted, the call rests on the fitted dose curve; in most records, active means well fitted curve in the direction sought with a large enough effect; inconclusive means small, poorly fitted or top-dose-only effect, or another doubt; inactive means no such curve, though single readings can be large; an effect the other way counts as inactive or inconclusive. Unless noted, on the % scale 0 is the no-effect control and ±100 the full control effect.

SMILES	Tau FP inhib	FBPA coupling cs	Tau fibril ThT	Tau fluor counter	Sfp inh
CCC(N)(C(=O)O)c1ccc(C(=O)O)cc1 (stereo not drawn)	-1%	.	-2%	-6%	79µM*
O=C(Nc1ccccc1)c1ccc2nc(-c3ccco3)c(-c3ccco3)nc2c1	?	-38*	?	?	20µM*
O=c1c(C(c2ccc(O)cc2)c2c(O)nc3n(c2=O)CCS3)c(O)nc2n1CCS2	-6%	2	?	-22%	14µM*
CC(C)(CO)NC(=S)NCc1ccco1	-20%	-26	?	-26%	16µM*
C(=C\c1ccco1)/C=N/n1cnnc1	32µM*	-40*	25µM*	-29%	?
CCN(C(=O)CSc1nc2n[nH]c(C)c2c(=N)n1-c1ccc(Cl)c(C)c1)c1cccc(C)c1	.	0	.	.	16%
CCC(C)(C)C1CCc2c(sc(NC(=O)C3c4ccccc4Oc4ccccc43)c2C(N)=O)C1 (stereo not drawn)	?	.	6%	-2%	.
O=C(Nc1ccc([N+](=O)[O-])cc1)C1COc2ccccc2O1 (stereo not drawn)	.	4	.	.	1%
COc1ccccc1NC(=O)N(Cc1ccco1)C1CCN(C(C)=O)CC1	2%	.	11%	15%	.
CCNc1ccc(C(=O)NN=C2CCCC2)cc1[N+](=O)[O-]	4%	-1	8.9µM*	-18%	4%
c1nc2nc(Nc3ccc(N4CCOCC4)cc3)nc(NC3CCCCC3)c2[nH]1	.	-5	.	.	?
CC/C(=C(/c1ccccc1)c1ccc(OCCN(C)C)cc1)c1ccccc1	-14%	6	?	-10%	50µM*
CC(=O)Nc1nc2n(n1)C(c1ccc(F)cc1)C=C(c1ccccc1)N2 (stereo not drawn)	-12%	-24	-6%	-6%	35µM*
CCN(CC)C(=O)c1sc(NC(=O)c2ccncc2)c(C(=O)OC)c1C	-5%	1	?	-17%	28µM*
CC(=O)Nc1nc2n(n1)C(c1ccc(Cl)cc1)C=C(C)N2 (stereo not drawn)	-3%	3	-9%	-12%	56µM*
Fc1ccc(-n2c(-c3ccc4ccccc4n3)n[nH]c2=S)cc1	-6%[2.34 µM]	1	-1%	2%[2.34 µM]	23%
CCCCCCc1cc2cc(-c3nnc(-c4cccc(Cl)c4)o3)c(=O)oc2cc1O	-1%	.	-16%	-11%	.
O=C(NCc1ccccc1)c1ccc(/C=N/O)nc1	3%	2	0%	7%	-19%
CC(=O)SC1CC2=CC(=O)CC[C@]2(C)C2CC[C@@]3(C)[C@@H](CC[C@@]34CCC(=O)O4)C12 (stereo partly drawn)	-12%	.	-18%	-25%	.
CCn1c(O)c(C=Nc2ccccc2)sc1=S	3%	-21	?	?	56µM*
O=C(Nc1ccc(Cl)cc1)Nc1ccc(N2CCCC2)c(S(=O)(=O)Nc2ccccc2Cl)c1	?	-5	-8%	2.8µM*[quencher]	35%
Cc1ccc(-c2nc3ccccc3c(=O)n2NC(=S)N(C)C)cc1	-9%	1	3%	12%	22µM*
Cn1c(SCC(=O)N2CCCc3ccccc32)ncc(C(=O)Nc2ccccc2)c1=O	-11%	.	?	-22%	.
CC(CC(=O)O)Nc1ccccc1O (stereo not drawn)	-8%	-17	?	-8%	35µM*
Cc1ccc(C(=O)Nc2cccc(-c3nc4cccnc4s3)c2C)cc1	0%	.	?	-17%	.
SMILES	Tau FP inhib	FBPA coupling cs	Tau fibril ThT	Tau fluor counter	Sfp inh
Cc1ccc(N=Nc2ccc(O)c3ncccc23)cc1C	13%	-8	?	-27%	6%
COc1ccc2oc(=O)c(C(=O)Nc3cccc(C(C)=O)c3)cc2c1	.	1	.	.	-1%
COc1cccc([C@@H]2Oc3ccc(OC)cc3C(=O)[C@H]2OC(=O)Nc2ccc(OC(F)F)cc2)c1	-13%	1	-5%	-26%	-7%
O=C(NCSc1ccncn1)c1ccccc1	-2%	2	-11%	-4%	20µM*
c1coc(-c2nc3c4c5c(sc4ncn3n2)CCCC5)c1	4%	-2	-1%	4%	7%
CCOC(=O)c1c(C)[nH]c(C(=O)CN2CCN(CC)CC2)c1C	9%	1	.	4%	79µM*
Cc1ccc(NC(=O)N2CCC(CN3CCC(C)CC3)CC2)cc1F	0%	.	-2%	-7%	.
CSC(=NC#N)N1CCN(C(=NC#N)SC)CC1	4%	2	6%	3%	-1%
Cc1nc2cnc(N3CCOCC3)nc2n(C[C@H]2CCCO2)c1=O	.	1	.	.	27%
Nc1ccc(O)cc1C(=O)OCC(=O)c1ccc(C2CCCCC2)cc1	-1%	-3	?	13µM*[quencher]	-20%
N=C1/C(=C/c2coc3ccccc3c2=O)C(=O)N=C2SC(c3ccco3)=NN12	-10%	-5	?	-19%	40µM*
CC(=O)NC1C(O)O[C@H](C(=O)O)[C@@H](O)[C@@H]1O (stereo partly drawn)	.	1	.	.	5%
Cc1ccc(OCCn2c(=S)[nH]c3ccccc32)c(C(C)C)c1	.	1	.	.	1%
COC(=O)c1c(O)c2ccccc2[nH]c1=O	1%	-4	-11%	-6%	-6%
CC1CC=CC2C1C(=O)N(Cc1ccccc1)C2c1ccc(-c2cc3ccccc3s2)cc1F (stereo not drawn)	.	-1	.	.	9%
O=C(O)c1cc(-c2ccco2)nc2ccccc12	-4%	-5	-14%	-10%	35µM*
CSc1cccc(NC(=S)N(CCCN2CCCC2)Cc2cccn2Cc2ccc(Cl)cc2)c1	-1%	1	?	?	79µM*
Cc1cc(C)cc(-n2nnc(-c3nc(-c4ccccc4F)no3)c2C)c1	2%	.	1%	-5%	.
CCOC(=O)c1c(NC(=S)N2CCOCC2)sc2c1CCN(C(=O)OCC)C2	-2%	-5	?	-11%	50µM*
O=C(CSc1nnc(-c2ccncc2)o1)c1cccc([N+](=O)[O-])c1	-2%	0	?	-23%	17%
CN(C)c1nc(N)nc(/C(C#N)=C/C2CC3C=CC2C3)n1 (stereo not drawn)	-15%	-33*	-8%	-7%	56µM*
CC1=C(C(=O)O)N2C(=O)C(NC(=O)C(N)C3=CCC=CC3)C2SC1 (stereo not drawn)	?	0	?	-26%	-75%

Assay outcomes: PubChem, National Center for Advancing Translational Sciences (NCATS)
